Rows were chosen to be rich in hits. Some 6% of all compounds tested hit in one or more screens of this group.
D1 ag – activates the human D1 dopamine receptor; activation, % at 2 µM; 360,000 tested, 1% active; AID 504660; P21728; HEK293 T-REx D1 cells, calcium flux, agonist mode; in the data active = activation above about 30%
Target sequence (P21728 whole entry, looked up): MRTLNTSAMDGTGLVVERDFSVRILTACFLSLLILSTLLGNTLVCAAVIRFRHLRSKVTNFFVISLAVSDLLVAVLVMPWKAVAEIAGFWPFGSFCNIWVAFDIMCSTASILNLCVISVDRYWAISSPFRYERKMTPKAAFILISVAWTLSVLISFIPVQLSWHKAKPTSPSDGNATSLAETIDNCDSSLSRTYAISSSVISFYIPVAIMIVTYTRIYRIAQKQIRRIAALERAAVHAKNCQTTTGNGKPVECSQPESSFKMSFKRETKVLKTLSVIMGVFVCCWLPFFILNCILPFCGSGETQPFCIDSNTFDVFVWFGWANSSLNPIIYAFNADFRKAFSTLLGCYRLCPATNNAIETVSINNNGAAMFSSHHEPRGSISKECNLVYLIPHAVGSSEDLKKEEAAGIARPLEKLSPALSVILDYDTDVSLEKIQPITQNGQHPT
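Agonism was scored from calcium flux recorded over 180 s (1 read/s) after pintool compound addition, following a 10-cycle baseline. Cells were inducible force-coupled HEK293 TREx D1, plated overnight at 30 C and loaded with no-wash calcium dye.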
DRD3 antagonist – antagonists of human D3 dopamine receptor | max response, negative = inhibition, % | 360,000 tested, 2.5% active | AID 652054 | D3R cells, DiscoveRx beta-arrestin luminescence, antagonist mode; active compounds read low | P35462; in the data active = max response below about -50%; inconclusive = no clear call, values can overlap the other calls
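Cells expressing the human receptor were seeded at 1500 cells/well, incubated overnight at 37 degrees C in 5% CO2, then exposed to library compounds with dopamine controls for 90 minutes at 37 degrees C before luminescent detection.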
DRD3 agonist – agonists of human D3 dopamine receptor. P35462. D3R DiscoveRx beta-arrestin cells, luminescence, 90 min. max activation, %. 410,000 tested, 0.58% active. AID 652048; in the data active = max activation above about 30%
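Agonist mode: compounds and dopamine controls were applied to plated cells for 90 min at 37 degrees C after an overnight attachment at 1500 cells/well. Luminescent read-out followed 30 - 60 minutes at room temperature with DiscoveRx detection reagent.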
D1 antagonist – blocks dopamine activation of the human D1 receptor; HEK293 TREx D1 cells, calcium flux, dopamine EC80; active compounds read low; P21728; 360,000 tested, 3.2% active; AID 504652; activity change, negative = inhibition, % at 10 µM; in the data active = activity change below about -30%
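Inducible Hek293 Trex D1 cells (tetracycline, overnight, 30 C). Calcium dye 30–90 min RT. Antagonist mode: EC80 dopamine added after 180 s compound read.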
D1 PAM – enhances dopamine response at the human D1 receptor. potentiation, % at 10 µM. HEK293 TREx D1 cells, calcium flux, dopamine EC20 potentiation. 360,000 tested, 0.036% active. P21728; in the data active = potentiation above about 30%
Each line names hits and unclear results; the compound was inactive in the other large screens; ! = not confirmed by another sample.

CC(=O)Nc1sc2c(c1-c1nc3ccccc3s1)CCN(C(C)C)C2	D1 ag 74, DRD3 antagonist -116
O=C(Cc1cccc([N+](=O)[O-])c1)Nc1cccc(C(=O)N2CCOCC2)c1	DRD3 antagonist -51 (no result: D1 ag, D1 antagonist, D1 PAM)
CCOC(=O)Nc1ccc2c(c1)C(=NNC(=S)NC)c1ccccc1-2	none (no result: D1 ag, D1 antagonist, D1 PAM)
O=C(Nc1nc(-c2ccc(S(=O)(=O)N3CCCC3)cc2)cs1)c1ccco1	none
O=C(C[n+]1cc(-c2ccc(F)cc2)n2c1CCC2)Nc1nc(-c2ccccc2)cs1	none
COc1ccc(/C=N/NC(=O)c2cccc(OC(F)(F)C(F)F)c2)c(OC)c1OC	none
COC(=O)c1sc(N/N=C/c2ccc(C(C)C)cc2)nc1C	D1 antagonist -37 (no result: D1 PAM)
CCc1nnc(N/N=C/c2ccccc2F)n1N	none
COC(=O)C1(c2ccccc2)NC(c2ccc(O)cc2)C2C(=O)N(c3ccc4c(c3)OCO4)C(=O)C21 (configuration not stated)	D1 antagonist -56
COc1cc(CNCCNC(=O)c2nonc2N)ccc1OCc1ccc(Cl)cc1	D1 ag 69
O=C(CN1CCN(Cc2ccccc2)CC1)Nc1cccc(C(F)(F)F)c1	none (no result: D1 antagonist)
CC1(C)NC(=O)N(c2ccc([N+](=O)[O-])c(C(F)(F)F)c2)C1=O	DRD3 agonist 36!
CCS(=O)(=O)c1nc(NC(C)=O)n[nH]1	D1 antagonist -46
COc1ccc(C(=O)NCc2ccc(Cl)c(Cl)c2)cc1OC	none
Cc1cccc(-c2ccc3ncnc(NCc4cc(C)cs4)c3c2)c1	none (no result: DRD3 antagonist, DRD3 agonist)
COc1ccc(-c2noc3c2-c2nc(-c4cccc(C)c4)sc2CC3)cc1	DRD3 agonist 59
COc1ccc(/C=C2\N=C(C)N(c3ccc4ccccc4c3)C2=O)cc1OC	D1 antagonist -43.4
N#Cc1ccc(-c2ccco2)nc1SCc1ccccc1	D1 antagonist -93
O=c1ccn(-c2cccc(C(F)(F)F)c2)nc1-c1ccn(-c2ccccc2)n1	D1 antagonist -38
CCC[N+]1(CC#CC(O)(c2ccccc2)C2CCCCC2)CCCCC1 (configuration not stated)	DRD3 antagonist -54
CN(C)CCCN(Cc1ccccc1)C(=S)Nc1ccc(SC(F)F)cc1	D1 ag 32, DRD3 antagonist inconclusive
Cc1ccc2cc3c(nc2c1)N(Cc1ccco1)CC3	DRD3 antagonist -56
O=C(Nc1c(-c2ccc(Cl)cc2)[nH][nH]c1=O)c1ccccn1	DRD3 antagonist inconclusive (no result: D1 ag, D1 antagonist, D1 PAM)
COc1ccc(-c2nnc(SCC(=O)NC3CCCC3)n2C)cc1	none (no result: D1 PAM)
COc1ccc(S(=O)(=O)Nc2cc(S(=O)(=O)c3ccccc3)c(O)c(C)c2C)cc1	none (no result: DRD3 antagonist)
Cc1cc(=O)n2nc(N3CCC(C(=O)Nc4ccc(Br)c(C)c4)CC3)sc2n1	none (no result: DRD3 antagonist)
CCOC(=O)C(=Cc1ccc(-n2cncn2)cc1)C(=O)OCC	DRD3 antagonist -64
COc1cccc(CNC(=O)[C@@H]2CCCN2C(=O)OC(C)(C)C)c1	none (no result: D1 ag, D1 antagonist, D1 PAM)
CCCCNc1nc2ccccc2c2nc(-c3ccccc3)nn12	none (no result: DRD3 antagonist)
O=S(=O)(c1ccc(F)cc1)N1CCC(n2c(C(F)(F)F)nc3cccnc32)CC1	none (no result: DRD3 antagonist)
Cc1ccc(NC(=O)Cn2nc(-c3ccccc3)nc(Cc3ccccc3)c2=O)cc1	none (no result: DRD3 antagonist)
CC(C)(C)c1ccc(-c2n[nH]c(=S)n2Cc2ccccc2)cc1	D1 ag 91.5
CCc1nnc(NC(=O)c2ccc(OC)cc2OC)s1	D1 antagonist -30.2
O=S(=O)(Nc1ncccn1)c1ccc(NC(=S)Nc2ccc(Cl)cc2)cc1	none
COc1ccc(C)cc1S(=O)(=O)N1CCOCC1	none
CCN(CC)CCN(C(=O)c1ccc2c(c1)CCCC2)c1nc2c(C)cccc2s1	DRD3 antagonist -51.4
O=C(Cc1cccc2ccccc12)N/N=C/c1ccc2cccc(O)c2n1	DRD3 antagonist -56
COc1cc2sc3ccc(C#Cc4ccccn4)cc3c(=O)c2cc1OC	none (no result: D1 ag, D1 antagonist, D1 PAM)
CCOc1ccc(NS(=O)(=O)c2ccc(C(=O)NCC(c3ccco3)N3CCCCC3)cc2)cc1 (configuration not stated)	none (no result: D1 ag, D1 antagonist, D1 PAM)
CC(C)(C)n1cnnc1Sc1ncccc1[N+](=O)[O-]	D1 antagonist -32
O=C(NC(Cc1c[nH]c2ccccc12)C(=O)O)c1ccco1 (configuration not stated)	none
Cc1ccn2c(Nc3ccc(C(C)C)cc3)c(-c3cccnc3)nc2c1	none (no result: DRD3 antagonist)
CC(C)CN(C[C@@H](O)[C@H](Cc1ccccc1)NC(=O)O[C@H]1CO[C@H]2OCC[C@H]21)S(=O)(=O)c1ccc(N)cc1	none (no result: D1 ag, DRD3 antagonist, D1 antagonist, D1 PAM)
CN1/C(=C/C=C(C#N)C#N)C(C)(C)c2ccccc21	D1 ag 116.1
CCOc1ccc(NC(=O)c2cc3ccccc3cc2OC)cc1	none
Cc1cccc(C)c1OCC(O)CN1CCc2ccccc2C1 (configuration not stated)	DRD3 antagonist -67 (no result: D1 ag, D1 antagonist, D1 PAM)
Cc1c(C(=O)NCc2ccc(Cl)cc2)sc2nc3n(c(=O)c12)CCC3	none (no result: DRD3 antagonist)
c1ccc(Nc2nc3ccccc3n3nnnc23)cc1	D1 antagonist -68.8
CCC(=O)N1c2ccc(S(=O)(=O)NCc3ccc(F)cc3)cc2CC1C (configuration not stated)	D1 antagonist -32.5 (no result: DRD3 antagonist)
CCN(CC)Cc1c(-c2ccccc2)[nH]c2ccc(C)cc2c1=O	D1 antagonist -48
COc1ccc(-c2noc(CSc3nnc(-c4ccc(Cl)cc4)n3C)n2)cc1OC	D1 antagonist -31 (no result: DRD3 antagonist)
COc1ccc(OC)c(NC(=S)Nc2ccccc2)c1	none
COc1ccc(C(=O)/C(=C\c2ccco2)N2C=CC=CC2=C(C#N)C#N)cc1	DRD3 antagonist -65, D1 antagonist -41
CC(C)CNc1cc(NC2CCCCC2)c2c3c(onc13)-c1ccccc1C2=O	none (no result: DRD3 antagonist)
CCOC(=O)c1noc2ncnc(Nc3ccc(F)cc3F)c12	none (no result: DRD3 antagonist)
CC(NCCOCCOc1ccccc1)c1ccccc1 (configuration not stated)	none
Cc1ccc(NC(=O)CSc2nc3c(oc4ccccc43)c(=O)n2Cc2ccco2)cc1F	none (no result: DRD3 antagonist)

Bioassay records: PubChem, National Center for Advancing Translational Sciences (NCATS)
